Bioassay records: PubChem, Broad Institute
U2OS ROS induce: raises reactive oxygen species in U2OS cancer cells | U2OS ROS induction, H2DCF-DA fluorescence | ROS induction (% of piperlongumine), % at 10 µM | 46,000 compounds, 2% hits; in the data active = ROS induction above about 79%, passing the limit was not always enough
YB-1 expr inh: YB-1 expression inhibition | U2OS, qRT-PCR YB-1 vs CDIP delta delta Cp, 16 h; stronger effect = higher value; zero = DMSO, each unit about twofold | delta delta Cp (YB-1 minus CDIP) (test concentration not listed) | 30,000 compounds, 0.37% hits | AID 434959;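 active = delta delta Cp rounded down to an integer at or above 3, about 3 SD of DMSO wells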;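 also: higher means less YB-1 transcript or more CDIP transcript relative to DMSO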
Large screens that a line does not name were inactive. Most compounds without a hit are left out; they make up all but 2.1% or so of the library.

COc1ccc(-c2oc3c(OC)c(OC)c(OC)c(O)c3c(=O)c2OC)cc1OC	U2OS ROS induce 102
FC(F)(F)c1ccc(-c2noc(-c3ccco3)n2)cc1	none (no result: YB-1 expr inh)
O=C(O)c1ccccc1C(=O)NCC1CCCO1 (stereo not drawn)	none (no result: YB-1 expr inh)
C[C@H](CO)N1C[C@H](C)[C@H](CN(C)CC2CCCCC2)Oc2c(NC(=O)Nc3ccccc3)cccc2C1=O	YB-1 expr inh 3.1
CCc1ccc(Sc2cc(C(=O)NCc3cccnc3)c3ccccc3n2)cc1	none (no result: YB-1 expr inh)
S=C(NC1CCCCC1)N(Cc1ccccc1)Cc1ccccc1	none (no result: YB-1 expr inh)
C[C@@H]1CN([C@@H](C)CO)C(=O)Cc2cc(NC(=O)NC3CCCCC3)ccc2O[C@@H]1CN(C)Cc1ccc(-c2ccccc2)cc1	none
C=C1C(=O)O[C@H]2C1CCC(=C)[C@@H]1C[C@H](OC(=O)C=C(C)C)C(=C)[C@@H]12 (stereo partly drawn)	none
COc1ccc(C#Cc2cnc3c(c2)C(=O)N([C@H](C)CO)C[C@H](C)[C@H](CN(C)C(=O)Nc2cccc4ccccc24)O3)cc1OC	U2OS ROS induce 148
COc1ccc(C#Cc2cnc3c(c2)C(=O)N([C@H](C)CO)C[C@H](C)[C@H](CN(C)C(=O)NC2CCCCC2)O3)cc1OC	U2OS ROS induce 135
CCOc1cccc2c1OC1(C)C(C(=O)Nc3ccc(OC)cc3)C2NC(=S)N1CCOC (stereo not drawn)	none (no result: YB-1 expr inh)
COc1ccc(CCC(=O)NCCc2cn3ccccc3n2)cc1	none (no result: YB-1 expr inh)
C[C@@H]1CN([C@@H](C)CO)C(=O)c2cc(NC(=O)NC3CCCCC3)ccc2O[C@H]1CN(C)Cc1ccc(Oc2ccccc2)cc1	none
C[C@@H]1CN([C@H](C)CO)C(=O)c2cccc(NC(=O)C3CCOCC3)c2O[C@H]1CN(C)Cc1ccc(-c2ccccc2)cc1	U2OS ROS induce 100
CC(C(=O)NCc1cccs1)n1ncn2cccc2c1=O (stereo not drawn)	none (no result: YB-1 expr inh)
CCc1cccc(NC(=O)O[C@H]2[C@H](OC(=O)Nc3ccccc3)[C@@H](OC(=O)Nc3ccccc3)[C@@H](OC)O[C@@H]2CO)c1	none
C[C@H]1CN([C@@H](C)CO)C(=O)Cc2cc(N(C)C)ccc2O[C@@H]1CN(C)Cc1ccc(Oc2ccccc2)cc1	U2OS ROS induce 135
CC(=O)Nc1ccc(NC(=O)CCSc2ccccc2)cc1	none (no result: YB-1 expr inh)
COC(=O)c1ccc2c(c1)N(C)C(=O)/C(=C/c1ccccc1OC)S2	none (no result: YB-1 expr inh)
C=C1C(=O)O[C@@H]2C=C(C)[C@@H]3CC[C@@](C)(O)[C@@H]3C[C@H]12	none
C[C@@H]1CN([C@H](C)CO)C(=O)c2cccc(NC(=O)Nc3ccccc3)c2O[C@H]1CN(C)Cc1ccc(Oc2ccccc2)cc1	none
C[C@H](CO)N1C[C@H](C)[C@@H](CN(C)Cc2ccccc2)Oc2c(cccc2N(C)C)C1=O	none
COc1ccc(CN2C(=O)c3cccc4cccc(c34)C2=O)cc1S(=O)(=O)N1CCCCCC1	none (no result: YB-1 expr inh)
C[C@@H]1CN([C@@H](C)CO)C(=O)Cc2cc(NC(=O)NC3CCCCC3)ccc2O[C@@H]1CN(C)Cc1ccccc1	none
COc1cc(-c2oc3cc(O)c(OC)c(O)c3c(=O)c2OC)ccc1O	none
O=C(CCSc1nc(-c2ccccc2)cs1)Nc1ccccc1	U2OS ROS induce 106 (no result: YB-1 expr inh)
CC(C)(C)c1ccc(C(=O)Nc2cccc(C(F)(F)F)c2)cc1	none (no result: YB-1 expr inh)
CCC(C)NC(=O)CSc1nc2ccsc2c(=O)n1Cc1ccc(OC)cc1 (stereo not drawn)	none (no result: YB-1 expr inh)
C[C@@H]1CN([C@H](C)CO)C(=O)c2cccc(NC(=O)NC3CCCCC3)c2O[C@@H]1CN(C)Cc1ccc(-c2ccccc2)cc1	U2OS ROS induce 101
Cc1cc(C(=O)Nc2cccc3c2O[C@@H](CN(C)Cc2ccc(Oc4ccccc4)cc2)[C@H](C)CN([C@@H](C)CO)C3=O)n(C)n1	U2OS ROS induce 117
COc1ccc(NC(=O)N(C)C[C@H]2Oc3c(cccc3N(C)C)C(=O)N([C@H](C)CO)C[C@@H]2C)cc1	U2OS ROS induce 79
CCOC(=O)c1cccc(NC(=O)c2ccc(-c3ccccc3)s2)c1	none (no result: YB-1 expr inh)
COc1ccc(S(=O)(=O)N(CCC(=O)O)Cc2ccco2)cc1OC	none (no result: YB-1 expr inh)
COc1ccc(-c2cc(-c3ccccc3)c(C#N)c(SC3CCCCC3=O)n2)cc1 (stereo not drawn)	none (no result: YB-1 expr inh)
Cc1ccc2[nH]c3c(c2c1)CCCC3NC1CCCCC1 (stereo not drawn)	none (no result: YB-1 expr inh)
C=C(C(=O)O)[C@@H]1CC[C@@]2(C)CCC=C(C)[C@@H]2C1	none
C[C@@H]1CN([C@@H](C)CO)C(=O)c2cccc(NC(=O)Nc3ccccc3)c2O[C@H]1CN(C)Cc1ccc(Oc2ccccc2)cc1	U2OS ROS induce 105
NC(=O)CSc1ncnc2c1nnn2Cc1ccc(F)cc1	U2OS ROS induce 135 (no result: YB-1 expr inh)
CN(Cc1nc(-c2ccccc2)cs1)C(=O)NC1(c2ccccc2)CC1	none (no result: YB-1 expr inh)
COc1ccc(NC(=O)Nc2cccc3c2O[C@H](CN(C)Cc2ccccc2)[C@@H](C)CN([C@@H](C)CO)C3=O)cc1	YB-1 expr inh 3.6
CC1CCCCC1NC(=O)CCn1nc(-c2ccccc2)ccc1=O (stereo not drawn)	none (no result: YB-1 expr inh)
Cc1ccc(COc2ccc(/C=C3/C(=N)N4C=CSC4=NC3=O)cc2Br)cc1	none (no result: YB-1 expr inh)
C[C@H](CO)N1C[C@H](C)[C@@H](CN(C)Cc2ccc(Oc3ccccc3)cc2)Oc2ccc(NC(=O)NC3CCCCC3)cc2C1=O	U2OS ROS induce 87
CCN1CCN(C(=O)C2CCN(S(=O)(=O)c3ccc4c(c3)nc(C)n4C3CCCC3)CC2)CC1	none (no result: YB-1 expr inh)
Cc1cc(C(=O)Nc2cccc3c2O[C@H](CN(C)Cc2ccc(Oc4ccccc4)cc2)[C@H](C)CN([C@H](C)CO)C3=O)n(C)n1	none
COc1ccc(C#Cc2cnc3c(c2)C(=O)N([C@H](C)CO)C[C@H](C)[C@H](CN(C)C(=O)NC(C)C)O3)cc1OC	none
COc1ccc(NC(=O)Nc2cccc3c2O[C@H](CN(C)C(=O)Nc2c(C)noc2C)[C@H](C)CN([C@H](C)CO)C3=O)cc1	YB-1 expr inh 5.9
C=C(CO)C(=O)O[C@H]1C[C@H]2C(=C)C[C@H](OC(=O)C(=C)CO)[C@H]3C(=C)C(=O)O[C@@H]3[C@H]2C1=C	U2OS ROS induce 115
Cc1ccc(C(=O)Oc2ccc3oc(=O)sc3c2)cc1	none (no result: YB-1 expr inh)
C[C@@H]1CN([C@H](C)CO)C(=O)Cc2cc(NC(=O)NC3CCCCC3)ccc2O[C@@H]1CN(C)Cc1ccc(-c2ccccc2)cc1	U2OS ROS induce 98
C[C@H]1CN([C@@H](C)CO)C(=O)c2cccc(NC(=O)C3CC3)c2O[C@H]1CN(C)C(=O)Nc1ccc2c(c1)OCO2	none
COc1ccc(NC(=O)Nc2cccc3c2O[C@@H](CN(C)Cc2ccc(Cl)c(Cl)c2)[C@H](C)CN([C@@H](C)CO)C3=O)cc1	U2OS ROS induce 96
COc1ccc(CCNC(=O)CC(c2ccccc2)c2cc(Br)ccc2O)cc1OC (stereo not drawn)	none (no result: YB-1 expr inh)
C[C@@H]1CN([C@@H](C)CO)C(=O)Cc2cc(NC(=O)Nc3cccc4ccccc34)ccc2O[C@@H]1CN(C)C(=O)Nc1ccc(C(F)(F)F)cc1	U2OS ROS induce 162
CCOC(=O)c1ccc(NC(=O)O[C@H]2[C@H](OC(=O)Nc3ccccc3)[C@@H](OC(=O)Nc3ccccc3)[C@@H](OC)O[C@@H]2CO)cc1	U2OS ROS induce 88
C[C@H](CO)N1C[C@H](C)[C@@H](CN(C)Cc2ccc(-c3ccccc3)cc2)Oc2c(NC(=O)C3CCOCC3)cccc2C1=O	none
CN(C)c1ccc(-c2nc3ccc4ccccc4c3c3c2CCC3)cc1	none
C[C@H]1CN([C@@H](C)CO)C(=O)Cc2cc(NS(=O)(=O)c3ccc(F)cc3)ccc2O[C@H]1CN(C)Cc1ccc2c(c1)OCO2	U2OS ROS induce 109
Nc1nc(CNS(=O)(=O)c2ccccc2)nn1S(=O)(=O)c1ccccc1	none (no result: YB-1 expr inh)
